# Screen size: about 220,000 compounds; about 8,200 (3.7%) were called active. Shown is part of a subset that was picked to be rich in actives. A number with no mark means an inactive call.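 Rule for the calls: active = compounds that reduced the stress-induced luciferase reporter signal by more than about 70% of percent inhibition (limit read from the data); inactive = the rest.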
# Assay: inhibitors of CHOP promoter induction, primary screen, cell-based, unfolded protein response, luciferase reporter (AID 2732);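 note: 0% = tunicamycin plus vehicle and 100% = wells without tunicamycin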
# Details: CHO-K1 CHOP-promoter luciferase, tunicamycin-induced, 15-18 h; at 10 µM; stronger effect = higher value
row,SMILES,inhibition
1,COc1cc(C(c2c(O)c3ccccc3oc2=O)c2c(C)n(C)n(-c3ccccc3)c2=O)ccc1O (stereo not given),8.54%
2,O=C(COC(=O)c1ccccc1)Nc1ccc(Cl)cc1C(=O)c1ccccc1,80.1% (active)
3,Cc1ccc(-n2c(-c3ccc([N+](=O)[O-])cc3)nc3ccccc3c2=O)cc1,-10.7%
4,COc1ccc(CN2C(=O)NC(=O)/C(=C\c3ccc(OC)c(OC)c3OC)C2=O)cc1,-5.09%
5,COc1ccc2c(c1O)-c1cccc3c1[C@@H](C2)N(C)CC3,-0.63%
6,CN(C)CC1Oc2ccccc2OC1(O)c1ccccc1 (stereo not given),88.8% (active)
7,O=C(CSC1c2ccccc2-c2ccccc21)N/N=C/c1ccccc1,97.3% (active)
8,O=c1[nH]c(=O)n(CCc2ccccc2)c(O)c1/C=N/N1CCOCC1,-18.4%
9,CC1(C)Cc2c(C#N)c(N3CCNCC3)nc(-c3ccco3)c2CS1,3.49%
10,COc1ccc(-n2c(-c3ccccc3)nc3ccccc3c2=O)cc1,-0.77%
11,CCCCCCCCCCCCn1ccc(=N)cc1,90.9% (active)
12,CCOC(=O)c1ncn2c1[C@@H]1CCCN1C(=O)c1cc(OC)ccc1-2,-1.91%
13,O=C1NC(=O)N(CCc2ccc(F)cc2)C(=O)/C1=C/C=C/c1ccccc1,79.8% (active)
14,CCC1(C)CC(CCNCc2ccc(N(C)C)cc2)(c2ccc(F)cc2)CCO1 (stereo not given),8.31%
15,CCN1c2nc3c(C)cccn3c(=O)c2CC2(C(=O)N(C)C(=O)N(C)C2=O)C1C (stereo not given),6.18%
16,CC(=O)c1c(O)c(C)c(O)c(Cc2c(O)c3c(c(C(=O)/C=C/c4ccccc4)c2O)OC(C)(C)C=C3)c1O,-9.85%
17,Cc1cc(C=C2C(=O)NC(=O)NC2=O)c(C)n1-c1ccncc1,16.7%
18,CN1CCN(C(=S)SCC(=O)Nc2ccc(Cl)cc2C(=O)c2ccccc2)CC1,35%
19,COC(=O)N(c1ccc(OC)cc1)P1(=S)OCCC(C)O1 (stereo not given),-1.61%
20,O=C1NC(=O)N(Cc2ccco2)C(=O)/C1=C\c1ccc(-c2ccc(F)cc2)o1,4.85%
21,COc1ccc(NC(=O)c2cn(CCC#N)nc2-c2ccc([N+](=O)[O-])cc2)cc1,-2.78%
22,CCCCCn1c(=O)c(C(=O)Nc2c(C)n(C)n(-c3ccccc3)c2=O)c(O)c2ccccc21,89.7% (active)
23,COc1ccc(NC(=O)N2CCC3(CC2)OCCO3)c(OC)c1,18.7%

row,SMILES,inhibition
1,Cc1ccc(-n2c(C)cc(/C=C3\C(=O)NC(=O)N(C)C3=O)c2C)cc1C,78.5% (active)
2,CCCCCn1c(=O)c(C(=O)NCc2ccccn2)c(O)c2ccccc21,40.5%
3,CC(=C1C(=O)c2ccccc2C1=O)N1CCN(CCN=Cc2c(O)n(C)c(=O)n(C)c2=O)CC1,-9.11%
4,O=c1[nH]c(=O)n(CCc2ccc(F)cc2)c(O)c1/C=N/N1CCCCC1,3.76%
5,CN(C)c1ccc(/C=C2\CC3C4CC=C5CC(O)CCC5(C)C4CCC3(C)C2=O)cc1 (stereo not given),96% (active)
6,CCCCCCN=C(CC)c1c(O)n(CCCC)c(=O)[nH]c1=O,106% (active)
7,Cc1ccnc(-n2c(C)cc(/C=C3\C(=O)NC(=S)N(C)C3=O)c2C)c1,-16.7%
8,CCCCC(=O)N/N=C/c1c(O)n(-c2ccccc2)c(=O)[nH]c1=O,-1.28%
9,CCC(=O)CC(c1ccc([N+](=O)[O-])cc1)c1c(O)c2ccccc2oc1=O (stereo not given),-16.6%
10,CC(c1ccccc1)(c1ccccc1)c1ccncc1,34.4%
11,CC(=O)N1CN2CN(C(C)=O)CC(C(=O)c3ccc(Br)cc3)(C2)C1,5.64%
12,CCC(=NCCCO)c1c(O)n(-c2ccc(OC)cc2)c(=O)[nH]c1=O,14.6%
13,O=C(CCNS(=O)(=O)c1ccccc1)Nc1ccc(Cl)cc1C(=O)c1ccccc1,-12.3%
14,Cn1c(O)c(C(=Nc2ccc(F)cc2)c2ccccc2)c(=O)n(C)c1=O,2.66%
15,Cc1ccc(CN2CCCC(C(=O)c3ccc4c(c3)OCO4)C2)cc1C (stereo not given),-2.37%
16,O=C(O)C1C2CCC(O2)C1C(=O)O (stereo not given),-11.8%
17,CCCCn1c(O)c(C(CC)=NCc2ccco2)c(=O)[nH]c1=O,6.6%
18,C=CCN1CCC2(C)c3cc(O)ccc3CC1[C@@H]2C (stereo not given in full),9.89%
19,CCOP(=O)(OCC)C(O)c1ccc(OC)cc1OC (stereo not given),1.95%
20,Cc1ccc2c(c1)C1CN(C)CCC1N2C(=O)Cn1nnc(-c2ccccc2F)n1 (stereo not given),3.99%
21,CCN1CCN(c2ccc([N+](=O)[O-])cc2C#N)CC1,8.37%
22,O=C(O)COc1ccccc1/C=C1\C(=O)NC(=O)N(CCC2=CCCCC2)C1=O,-7.81%
